Targets with a hit are over-represented here; the source holds about 7,900 in all. About 0.6% of all pairs of compound and target were hits.
Experiments:
Assay in all cases: log2 fold change, soluble protein after heating vs DMSO (PISA); higher = thermal stabilisation; K562 cells, 10 uM, 30 min; active = over 0.2 and 3.5 SD of the protein, either way, in both replicates (recomputed)
[1] = compound: CC1=C(C=C(C=C1)NC(=O)C2=CC(=CC=C2)C(C)(C)C#N)NC3=CC4=C(C=C3)N=CN(C4=O)C
How it was run: (§1)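 K562 cells (2×10^6 cells/mL) were treated with 10 μM compound for 30 min, and aliquots were heated for 3 min over 48°C-58°C. Pooled aliquots were extracted in PBS with 0.5% NP-40 at 4°C, and the supernatant after 21,000xg for 90 min was measured by TMTpro 16plex LC-MS/MS with channel sums equalised. Reported thermal stability, relative to control samples and from duplicates, is a log2 fold change.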

[2] = compound: CC1=C(C=C(C=C1)NC(=O)C2=CC(=CC=C2)N(C)C)NC(=O)C3=CC=C(C=C3)O
How it was run: as §1

[3] = compound: CC1=CC=C(C=C1)SC2=C3C=C(SC3=CN=C2)C(=O)N
How it was run: as §1

[4] = compound: CC1=NC(=CC=C1)C2=C(N=C(N2)C(C)(C)C)C3=CC4=NC=CN=C4C=C3
How it was run: as §1

Nexturastat A = compound: CCCCN(Cc1ccc(C(=O)NO)cc1)C(=O)Nc1ccccc1 [Nexturastat A]
How it was run: as §1

vemurafenib = compound: CCCS(=O)(=O)Nc1ccc(F)c(C(=O)c2c[nH]c3ncc(-c4ccc(Cl)cc4)cc23)c1F [vemurafenib]
How it was run: as §1

[5] = compound: CCCS(=O)(=O)Nc1ccc(F)c(C(=O)c2c[nH]c3ncc(Cl)cc23)c1F
How it was run: as §1

[6] = compound: CCCc1cc(C)[nH]c(=O)c1CNC(=O)c1cc(-c2ccnc(N3CCN(C)CC3)c2)cc2c1cnn2C(C)C
How it was run: as §1

givinostat = compound: CCN(CC)Cc1ccc2cc(COC(=O)Nc3ccc(C(=O)NO)cc3)ccc2c1 [givinostat]
How it was run: as §1

barasertib = compound: CCN(CCCOc1ccc2c(Nc3cc(CC(=O)Nc4cccc(F)c4)[nH]n3)ncnc2c1)CCOP(=O)(O)O [barasertib]
How it was run: as §1

Measured: log2 fold change

PGGHG (UniProt Q32M88)
inactive: [1] 0.017 | [2] -0.127 | [3] 0.197 | [4] -0.003 | Nexturastat A 0 | vemurafenib -0.044 | [5] -0.091 | [6] -0.175 | givinostat -0.003 | barasertib 0.001

PNPLA8 (UniProt Q9NP80)
inactive: [1] 0.001 | [2] 0.026 | [3] 0.007 | [4] -0.027 | Nexturastat A 0.041 | vemurafenib -0.002 | [5] -0.005 | [6] 0.084 | givinostat 0.067 | barasertib 0.066

PIGG (UniProt Q5H8A4)
Sequence of UniProt Q5H8A4 (Q5H8A4 whole entry, looked up): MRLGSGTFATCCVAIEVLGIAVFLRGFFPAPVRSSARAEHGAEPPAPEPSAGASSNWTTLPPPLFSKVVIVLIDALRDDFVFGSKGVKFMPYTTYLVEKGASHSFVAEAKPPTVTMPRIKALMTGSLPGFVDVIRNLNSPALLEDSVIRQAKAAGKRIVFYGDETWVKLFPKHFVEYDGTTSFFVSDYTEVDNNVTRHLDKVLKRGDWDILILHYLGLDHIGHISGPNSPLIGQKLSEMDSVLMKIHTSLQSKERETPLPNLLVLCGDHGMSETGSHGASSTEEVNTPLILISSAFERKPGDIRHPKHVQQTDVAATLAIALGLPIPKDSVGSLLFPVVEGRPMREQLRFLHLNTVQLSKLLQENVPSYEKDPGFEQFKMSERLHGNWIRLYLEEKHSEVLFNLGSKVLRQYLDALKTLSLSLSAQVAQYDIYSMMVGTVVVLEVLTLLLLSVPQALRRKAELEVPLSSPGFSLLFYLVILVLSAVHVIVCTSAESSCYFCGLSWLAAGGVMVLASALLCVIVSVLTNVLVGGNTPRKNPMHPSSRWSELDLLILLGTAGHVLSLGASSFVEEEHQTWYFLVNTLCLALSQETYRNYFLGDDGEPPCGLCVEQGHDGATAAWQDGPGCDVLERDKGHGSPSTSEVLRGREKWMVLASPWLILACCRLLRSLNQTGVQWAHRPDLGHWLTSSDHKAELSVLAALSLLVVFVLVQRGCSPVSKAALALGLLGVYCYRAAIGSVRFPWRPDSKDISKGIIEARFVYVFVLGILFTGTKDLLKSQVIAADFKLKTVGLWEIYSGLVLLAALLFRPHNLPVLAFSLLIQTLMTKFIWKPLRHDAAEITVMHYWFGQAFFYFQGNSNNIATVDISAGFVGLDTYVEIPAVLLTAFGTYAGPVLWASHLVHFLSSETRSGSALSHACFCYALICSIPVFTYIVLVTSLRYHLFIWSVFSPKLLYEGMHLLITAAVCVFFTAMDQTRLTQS
inactive: [1] 0.016 | [2] -0.003 | [3] 0.004 | [4] -0.007 | Nexturastat A 0.018 | vemurafenib 0.359 | [5] -0.019 | [6] -0.045 | givinostat 0.001 | barasertib 0.001

PARL (UniProt Q9H300)
inactive: [1] 0 | [2] 0.025 | [3] 0.02 | [4] 0.002 | Nexturastat A -0.098 | vemurafenib -0.014 | [5] 0.057 | [6] -0.036 | givinostat 0.068 | barasertib -0.022

PHAX (UniProt Q9H814)
inactive: [1] -0.019 | [2] 0.013 | [3] 0.022 | [4] -0.043 | Nexturastat A 0.02 | vemurafenib 0.002 | [5] -0.019 | [6] -0.045 | givinostat -0.076 | barasertib -0.008

PSMB4 (UniProt P28070)
inactive: [1] -0.026 | [2] 0.02 | [3] -0.075 | [4] -0.031 | Nexturastat A 0.023 | vemurafenib -0.027 | [5] -0.029 | [6] 0.008 | givinostat -0.008 | barasertib -0.052

PPP2R5E (UniProt Q16537)
inactive: [1] -0.049 | [2] -0.065 | [3] -0.023 | [4] 0.066 | Nexturastat A 0.003 | vemurafenib 0.027 | [5] 0.07 | [6] 0.03 | givinostat 0.032 | barasertib 0.027

PRPSAP2 (UniProt O60256)
inactive: [1] -0.141 | [2] -0.002 | [3] -0.021 | [4] -0.07 | Nexturastat A -0.083 | vemurafenib -0.022 | [5] -0.019 | [6] -0.026 | givinostat -0.034 | barasertib -0.005

PRIM1 (UniProt P49642)
inactive: [1] 0.02 | [2] -0.083 | [3] 0.061 | [4] -0.004 | Nexturastat A 0.162 | vemurafenib 0.042 | [5] 0.1 | [6] 0.074 | givinostat 0.031 | barasertib 0.056

POLR2G (UniProt P62487)
inactive: [1] 0.025 | [2] -0.033 | [3] 0.059 | [4] 0.057 | Nexturastat A -0.015 | vemurafenib -0.022 | [5] 0.009 | [6] -0.038 | givinostat -0.094 | barasertib -0.019

PARG (UniProt Q86W56)
inactive: [1] 0.126 | [2] -0.064 | [3] -0.008 | [4] 0.025 | Nexturastat A 0.018 | vemurafenib 0.087 | [5] -0.006 | [6] -0.003 | givinostat 0.107 | barasertib 0.07

PRKAB1 (UniProt Q9Y478)
inactive: [1] -0.055 | [2] 0.026 | [3] 0.022 | [4] 0.01 | Nexturastat A -0.002 | vemurafenib 0.031 | [5] 0.017 | [6] 0.109 | givinostat 0.08 | barasertib 0.026

PSMD7 (UniProt P51665)
inactive: [1] -0.011 | [2] -0.005 | [3] -0.047 | [4] -0.038 | Nexturastat A 0.145 | vemurafenib -0.073 | [5] -0.029 | [6] 0.045 | givinostat -0.03 | barasertib -0.05

POLR3B (UniProt Q9NW08)
Sequence of UniProt Q9NW08 (Q9NW08 whole entry, looked up): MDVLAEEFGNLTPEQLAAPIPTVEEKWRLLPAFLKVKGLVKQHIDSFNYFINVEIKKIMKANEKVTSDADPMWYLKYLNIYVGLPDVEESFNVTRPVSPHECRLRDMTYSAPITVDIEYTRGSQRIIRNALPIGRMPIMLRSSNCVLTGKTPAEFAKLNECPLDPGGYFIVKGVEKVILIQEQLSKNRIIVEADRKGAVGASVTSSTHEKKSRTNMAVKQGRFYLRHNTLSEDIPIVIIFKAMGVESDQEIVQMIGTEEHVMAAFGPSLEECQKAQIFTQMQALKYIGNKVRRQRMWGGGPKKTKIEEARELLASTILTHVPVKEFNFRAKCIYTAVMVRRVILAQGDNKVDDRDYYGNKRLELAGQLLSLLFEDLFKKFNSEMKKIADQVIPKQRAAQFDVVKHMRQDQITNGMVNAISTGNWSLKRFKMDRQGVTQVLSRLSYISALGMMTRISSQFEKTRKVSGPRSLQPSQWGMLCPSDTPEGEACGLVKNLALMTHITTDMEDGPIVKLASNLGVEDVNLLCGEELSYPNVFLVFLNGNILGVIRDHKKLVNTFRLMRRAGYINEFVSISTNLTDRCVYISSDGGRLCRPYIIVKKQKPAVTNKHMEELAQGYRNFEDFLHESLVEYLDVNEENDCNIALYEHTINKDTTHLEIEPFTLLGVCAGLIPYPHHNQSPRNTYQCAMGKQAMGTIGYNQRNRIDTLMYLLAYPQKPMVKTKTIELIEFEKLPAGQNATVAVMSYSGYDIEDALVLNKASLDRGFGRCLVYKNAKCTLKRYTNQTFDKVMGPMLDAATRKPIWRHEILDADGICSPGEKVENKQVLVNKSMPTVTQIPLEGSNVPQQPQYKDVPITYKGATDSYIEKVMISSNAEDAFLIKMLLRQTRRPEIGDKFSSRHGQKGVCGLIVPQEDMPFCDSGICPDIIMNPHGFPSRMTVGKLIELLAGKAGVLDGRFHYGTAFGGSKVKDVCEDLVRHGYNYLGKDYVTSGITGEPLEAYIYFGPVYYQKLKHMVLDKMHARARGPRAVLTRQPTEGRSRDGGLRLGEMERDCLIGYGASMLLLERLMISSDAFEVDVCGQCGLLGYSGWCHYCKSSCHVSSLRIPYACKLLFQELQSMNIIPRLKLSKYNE
inactive: [1] 0.024 | [2] -0.062 | [3] -0.008 | [4] 0.022 | Nexturastat A 0.026 | vemurafenib 0.003 | [5] 0.172 | [6] 0.063 | givinostat 0.138 | barasertib 0.114

PRKAA1 isoform 2 (UniProt Q13131)
inactive: [1] -0.029 | [2] 0.001 | [3] -0.001 | [4] 0.02 | Nexturastat A -0.042 | vemurafenib 0.025 | [5] 0.008 | [6] 0.021 | givinostat -0.014 | barasertib 0.016

PDCD4 (UniProt Q53EL6)
Sequence of UniProt Q53EL6 (Q53EL6 whole entry, looked up): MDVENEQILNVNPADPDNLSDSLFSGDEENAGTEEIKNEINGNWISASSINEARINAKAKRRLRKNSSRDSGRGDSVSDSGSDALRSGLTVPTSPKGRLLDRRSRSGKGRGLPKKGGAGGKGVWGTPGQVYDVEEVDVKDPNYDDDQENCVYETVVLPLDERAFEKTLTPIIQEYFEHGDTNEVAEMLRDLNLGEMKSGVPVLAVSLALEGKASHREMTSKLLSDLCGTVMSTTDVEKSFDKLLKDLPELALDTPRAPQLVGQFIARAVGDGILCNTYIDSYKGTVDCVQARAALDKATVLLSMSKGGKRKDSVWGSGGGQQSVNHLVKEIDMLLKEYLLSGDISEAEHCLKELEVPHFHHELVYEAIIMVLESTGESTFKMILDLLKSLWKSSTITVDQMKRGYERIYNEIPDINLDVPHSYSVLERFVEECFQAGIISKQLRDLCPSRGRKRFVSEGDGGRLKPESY
inactive: [1] 0.029 | [2] -0.043 | [3] 0.012 | [4] 0.016 | Nexturastat A -0.11 | vemurafenib 0.083 | [5] 0.107 | [6] -0.06 | givinostat 0.103 | barasertib 0.002

PDPK1 (UniProt O15530)
Sequence of UniProt O15530 (O15530 whole entry, looked up): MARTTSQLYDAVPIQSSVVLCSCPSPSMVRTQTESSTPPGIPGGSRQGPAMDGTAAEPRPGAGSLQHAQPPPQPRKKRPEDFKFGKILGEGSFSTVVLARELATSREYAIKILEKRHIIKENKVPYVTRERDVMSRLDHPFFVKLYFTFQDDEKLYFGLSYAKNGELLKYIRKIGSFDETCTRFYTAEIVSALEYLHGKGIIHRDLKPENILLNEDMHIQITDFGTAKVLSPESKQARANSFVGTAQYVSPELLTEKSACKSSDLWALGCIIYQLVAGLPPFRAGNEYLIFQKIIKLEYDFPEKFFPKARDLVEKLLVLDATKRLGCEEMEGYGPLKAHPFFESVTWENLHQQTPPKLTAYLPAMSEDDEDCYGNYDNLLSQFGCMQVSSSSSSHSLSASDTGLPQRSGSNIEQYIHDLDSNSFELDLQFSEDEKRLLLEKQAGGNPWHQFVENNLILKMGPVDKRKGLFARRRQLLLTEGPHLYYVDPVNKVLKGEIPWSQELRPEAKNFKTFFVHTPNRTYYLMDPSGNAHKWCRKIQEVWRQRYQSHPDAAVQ
inactive: [1] -0.026 | [2] -0.055 | [3] 0.019 | [4] -0.007 | Nexturastat A -0.12 | vemurafenib 0.03 | [5] 0.003 | [6] -0.018 | givinostat 0.032 | barasertib 0.035

PSME4 (UniProt Q14997)
inactive: [1] 0.017 | [2] -0.02 | [3] -0.024 | [4] -0.017 | Nexturastat A -0.034 | vemurafenib -0.014 | [5] -0.005 | [6] -0.043 | givinostat 0.022 | barasertib -0.007

PGM3 isoform 4 (UniProt O95394)
inactive: [1] 0.013 | [2] -0.073 | [3] 0.021 | [4] 0.04 | Nexturastat A -0.01 | vemurafenib 0.017 | [5] 0.04 | [6] 0.008 | givinostat -0.044 | barasertib 0.017

PSMA3 (UniProt P25788)
inactive: [1] 0.01 | [2] 0.027 | [3] -0.025 | [4] 0.013 | Nexturastat A -0.039 | vemurafenib -0.001 | [5] -0.019 | [6] -0.011 | givinostat -0.011 | barasertib -0.034

PSMD1 (UniProt Q99460)
Sequence of UniProt Q99460 (Q99460 whole entry, looked up): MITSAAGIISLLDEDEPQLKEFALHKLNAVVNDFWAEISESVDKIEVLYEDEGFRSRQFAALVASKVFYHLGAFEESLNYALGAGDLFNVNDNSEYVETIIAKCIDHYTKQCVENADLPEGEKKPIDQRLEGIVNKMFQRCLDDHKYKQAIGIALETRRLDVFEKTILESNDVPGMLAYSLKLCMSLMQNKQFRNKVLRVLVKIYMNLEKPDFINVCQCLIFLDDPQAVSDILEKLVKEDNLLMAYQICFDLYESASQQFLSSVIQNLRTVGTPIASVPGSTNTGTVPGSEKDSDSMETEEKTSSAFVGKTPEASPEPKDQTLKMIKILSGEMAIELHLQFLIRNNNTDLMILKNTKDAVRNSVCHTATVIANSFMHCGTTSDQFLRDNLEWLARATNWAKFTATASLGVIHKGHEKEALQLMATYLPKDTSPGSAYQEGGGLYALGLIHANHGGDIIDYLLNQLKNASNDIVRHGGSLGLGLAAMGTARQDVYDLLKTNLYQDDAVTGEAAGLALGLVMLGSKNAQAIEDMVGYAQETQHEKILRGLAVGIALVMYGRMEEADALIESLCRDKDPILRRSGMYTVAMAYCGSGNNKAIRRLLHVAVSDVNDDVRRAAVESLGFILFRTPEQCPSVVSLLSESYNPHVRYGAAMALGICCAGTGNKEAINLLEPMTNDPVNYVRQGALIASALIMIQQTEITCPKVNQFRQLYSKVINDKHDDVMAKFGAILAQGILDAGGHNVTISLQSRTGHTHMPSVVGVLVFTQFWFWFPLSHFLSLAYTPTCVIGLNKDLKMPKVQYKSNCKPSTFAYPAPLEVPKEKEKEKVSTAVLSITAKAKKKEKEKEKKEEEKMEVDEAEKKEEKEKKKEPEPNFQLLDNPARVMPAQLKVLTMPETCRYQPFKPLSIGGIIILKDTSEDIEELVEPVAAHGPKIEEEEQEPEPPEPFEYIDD
inactive: [1] 0.06 | [2] 0.021 | [3] -0.001 | [4] -0.011 | Nexturastat A 0.055 | vemurafenib -0.041 | [5] -0.049 | [6] 0.05 | givinostat -0.046 | barasertib -0.036

PIP4P2 (UniProt Q8N4L2)
inactive: [1] 0.107 | [2] -0.03 | [3] -0.006 | [4] -0.002 | Nexturastat A -0.092 | vemurafenib -0.013 | [5] 0.041 | [6] -0.045 | givinostat -0.067 | barasertib 0

PISD (UniProt Q9UG56)
Sequence of UniProt Q9UG56 (Q9UG56 whole entry, looked up): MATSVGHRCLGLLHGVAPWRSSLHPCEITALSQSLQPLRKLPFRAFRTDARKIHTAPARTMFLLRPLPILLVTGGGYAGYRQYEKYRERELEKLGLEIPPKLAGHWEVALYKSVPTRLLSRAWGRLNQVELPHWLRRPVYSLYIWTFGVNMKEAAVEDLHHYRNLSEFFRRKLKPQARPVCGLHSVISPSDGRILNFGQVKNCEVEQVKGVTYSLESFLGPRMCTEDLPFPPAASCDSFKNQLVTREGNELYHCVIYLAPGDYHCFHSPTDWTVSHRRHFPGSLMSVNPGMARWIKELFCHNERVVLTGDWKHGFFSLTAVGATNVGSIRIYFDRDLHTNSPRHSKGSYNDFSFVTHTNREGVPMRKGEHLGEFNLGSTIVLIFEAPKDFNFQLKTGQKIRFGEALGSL
inactive: [1] -0.015 | [2] 0.002 | [3] 0.013 | [4] 0.085 | Nexturastat A 0.022 | vemurafenib -0.068 | [5] 0.049 | [6] 0.009 | givinostat 0.024 | barasertib 0.026

PRKACA (UniProt P17612)
inactive: [1] -0.002 | [2] -0.008 | [3] -0.023 | [4] 0.043 | Nexturastat A 0.099 | vemurafenib 0.015 | [5] 0.019 | [6] -0.019 | givinostat 0.006 | barasertib -0.008

PLK1 (UniProt P53350)
active: givinostat -0.314
inactive: [1] 0.003 | [2] -0.052 | [3] -0.03 | [4] -0.012 | Nexturastat A 0.003 | vemurafenib 0.018 | [5] 0.029 | [6] 0.042 | barasertib 0.015

PSMC2 (UniProt P35998)
inactive: [1] 0.011 | [2] 0.02 | [3] -0.012 | [4] -0.069 | Nexturastat A 0.011 | vemurafenib -0.014 | [5] -0.041 | [6] 0.036 | givinostat -0.032 | barasertib -0.053

PKM (UniProt P14618)
inactive: [1] -0.013 | [2] -0.005 | [3] 0.001 | [4] 0.014 | Nexturastat A -0.054 | vemurafenib -0.012 | [5] -0.01 | [6] -0.023 | givinostat 0 | barasertib -0.011

PTP4A2 (UniProt Q12974)
Sequence of UniProt Q12974 (Q12974 whole entry, looked up): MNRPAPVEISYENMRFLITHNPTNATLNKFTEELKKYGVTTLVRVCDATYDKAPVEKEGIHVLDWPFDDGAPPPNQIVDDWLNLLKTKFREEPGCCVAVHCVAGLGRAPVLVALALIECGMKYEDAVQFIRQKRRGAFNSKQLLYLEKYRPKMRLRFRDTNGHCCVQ
inactive: [1] 0.026 | [2] -0.045 | [3] 0.012 | [4] 0.076 | Nexturastat A -0.069 | vemurafenib -0.002 | [5] -0.129 | [6] 0.02 | givinostat -0.022 | barasertib -0.006

PURA (UniProt Q00577)
Sequence of UniProt Q00577 (Q00577 whole entry, looked up): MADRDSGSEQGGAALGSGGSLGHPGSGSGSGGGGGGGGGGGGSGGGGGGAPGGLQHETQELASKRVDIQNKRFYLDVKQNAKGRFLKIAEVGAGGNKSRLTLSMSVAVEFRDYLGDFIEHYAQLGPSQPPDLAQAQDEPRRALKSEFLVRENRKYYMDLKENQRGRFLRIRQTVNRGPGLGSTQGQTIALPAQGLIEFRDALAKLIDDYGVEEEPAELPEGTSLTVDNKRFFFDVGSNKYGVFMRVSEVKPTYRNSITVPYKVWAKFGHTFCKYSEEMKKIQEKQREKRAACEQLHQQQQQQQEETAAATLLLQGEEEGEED
inactive: [1] 0.032 | [2] 0.032 | [3] -0.101 | [4] -0.121 | Nexturastat A 0.112 | vemurafenib -0.111 | [5] -0.143 | [6] 0.144 | givinostat -0.008 | barasertib -0.091

PTPA (UniProt Q15257)
inactive: [1] 0.001 | [2] -0.01 | [3] 0.004 | [4] 0.014 | Nexturastat A -0.006 | vemurafenib 0.044 | [5] -0.017 | [6] -0.046 | givinostat -0.005 | barasertib -0.007

Reference: the supplement of paper PMC10849652
